Measured values: PubChem BioAssay (NCI)
This is part of a sample that, as a whole, favours compounds with a hit. Of some 79,000 tested, about 15% had one in any assay. A number with no mark means an inactive call. Active and inactive are the calls of the source. No stated cut-off is given here; in the data, active means growth inhibition above about 70%; inactive means the rest.

Experiments:
[1] = NCI Yeast Anticancer Drug Screen. Data for the rad50 strain (AID 155);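 further: 0% = growth of vehicle-only cultures of the same strain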; details: S. cerevisiae rad50 strain growth inhibition, stronger effect = higher value
Procedure, shortened: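 Growth of the mutant yeast was measured after compound exposure and referenced to vehicle-treated cultures.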

[2] = NCI Yeast Anticancer Drug Screen. Data for the mec2-1 strain (AID 157); details: S. cerevisiae mec2-1 strain, stronger effect = higher value
Procedure, shortened: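 Cells of the genetically defined mec2-1 yeast strain are incubated with test compound. Inhibition of growth is calculated against vehicle-treated controls.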

[3] = NCI Yeast Anticancer Drug Screen. Data for the sgs1 mgt1 strain (AID 161);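 further: 0% = growth of cultures given vehicle only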; details: S. cerevisiae sgs1 mgt1 strain, stronger effect = higher value
Procedure, shortened: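 Genetically altered yeast, compound exposure, growth inhibition relative to vehicle.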

[4] = NCI Yeast Anticancer Drug Screen. Data for the cln2 rad14 strain (AID 165);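 further: 0% = growth equal to vehicle treated cultures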; details: S. cerevisiae cln2 rad14 strain, stronger effect = higher value
Procedure, shortened: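 The screen exposed genetically defined yeast (cln2 rad14) to test compounds and scored growth inhibition relative to vehicle-treated controls.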

[5] = NCI Yeast Anticancer Drug Screen. Data for the bub3 strain (AID 167); details: S. cerevisiae bub3 mutant strain, stronger effect = higher value
Procedure, shortened: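 Whole-cell yeast assay. The mutant strain was incubated with compounds, and growth inhibition was determined by comparison with vehicle-treated cells.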

[6] = NCI Yeast Anticancer Drug Screen. Data for the mlh1 rad18 strain (AID 175); details: S. cerevisiae mlh1 rad18 strain growth inhibition, stronger effect = higher value
Procedure, shortened: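 Compound-treated yeast growth, normalised to vehicle controls. Strain bears defined DNA repair mutations.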

[7] = at 5.0 µM (retest, dose inferred, filed as 0.5)
[8] = at 50.0 µM (retest, dose inferred, filed as 5.0)

SMILES | growth inhibition [1, 7] | growth inhibition [1, 8] | growth inhibition ([1]; at 50.0 µM) | growth inhibition [2, 7] | growth inhibition [2, 8] | growth inhibition ([2]; at 50.0 µM) | growth inhibition [3, 7] | growth inhibition [3, 8] | growth inhibition ([3]; at 50.0 µM) | growth inhibition [4, 7] | growth inhibition [4, 8] | growth inhibition ([4]; at 50.0 µM) | growth inhibition [5, 7] | growth inhibition [5, 8] | growth inhibition ([5]; at 50.0 µM) | growth inhibition [6, 7] | growth inhibition [6, 8] | growth inhibition ([6]; at 50.0 µM)
CCS(=O)(=O)/C=C/c1ccncc1 | -3% | 11% | 24.7% | 3% | -1% | 27.9% | -2% | 12% | 6.4% | 1% | 12% | 5.85% | -2% | 2% | 7.9% | 11% | 11% | 20.3%
CCC(C)(C)c1ccc(OC(=O)C(C)OC(C)=O)cc1 (configuration not stated) | 12% | 33% | 82% (active) | -5% | 48% | 84.9% (active) | 0% | 68% | 88% (active) | 1% | 21% | 49.9% | -5% | 53% | 87.2% (active) | -10% | 46% | 86.7% (active)
O=C(c1ccccc1)c1ccc(O)cc1O | -5% | 49% | 85% (active) | -10% | 24% | 84.5% (active) | -5% | 15% | 88.5% (active) | -4% | 2% | 26.4% | -26% | -17% | 58.9% | -9% | 12% | 72.1% (active)
CCc1cccc(CC)c1NC(=O)CS | -151% | 93% (active) | 98% (active) | -51% | 94% (active) | 97.7% (active) | -64% | 90% (active) | 61.7% | -72% | 90% (active) | 95.8% (active) | -85% | 92% (active) | 97.8% (active) | -132% | 93% (active) | 98% (active)
Cc1ccc(SSCCCCS(=O)O)cc1 | -2% | 33% | 65.7% | 4% | 85% (active) | 62.2% | 5% | 91% (active) | 82.8% (active) | -5% | 64% | 84.9% (active) | 13% | 88% (active) | 80.3% (active) | 1% | 80% (active) | 91.8% (active)
Cc1c(N)nc(C2CC(=O)N2CC(N)C(N)=O)nc1C(=O)NC(C(=O)NC(C)C(O)C(C)C(=O)NC(C(=O)NCCc1nc(-c2nc(C(=O)NCCCNC3CCCC3)cs2)cs1)C(C)O)C(OC1OC(CO)C(O)C(O)C1OC1OC(CO)C(O)C(OC(N)=O)C1O)c1cnc[nH]1 (configuration not stated) | 98% (active) | 99% (active) | 92.2% (active) | 97% (active) | 99% (active) | 93.3% (active) | 96% (active) | 98% (active) | 93.5% (active) | 93% (active) | 97% (active) | 88.3% (active) | 97% (active) | 98% (active) | 93.5% (active) | 98% (active) | 99% (active) | 92% (active)
C=C(CN(C)C)C(=O)c1ccc(Oc2ccccc2)cc1 | 99% (active) | 100% (active) | 99.2% (active) | 99% (active) | 100% (active) | 99.4% (active) | 99% (active) | 100% (active) | 59.5% | 71% (active) | 99% (active) | 99.4% (active) | 99% (active) | 100% (active) | 98.8% (active) | 98% (active) | 100% (active) | 99.5% (active)
CC1=CC(=O)[C@@H](O)[C@]2(C)[C@H]3[C@@]4(O)OC[C@]35[C@H]([C@@H](C)[C@H]4O)[C@@H](OC(=O)C(C)(C)CO)C(=O)O[C@@H]5C[C@@H]12 | 10% | 44% | 90.7% (active) | 15% | 45% | 90.8% (active) | 6% | 40% | 88.3% (active) | 17% | 51% | 90.5% (active) | 6% | 39% | 92.2% (active) | 6% | 51% | -7.05%
O=C1C=CC(=O)c2c(O)c(N3CCN(CCOCCO)CC3)c(Br)c(O)c21 | 15% | 96% (active) | 88.3% (active) | 13% | 98% (active) | 88.6% (active) | 18% | 97% (active) | 89.7% (active) | 17% | 96% (active) | 86.4% (active) | 25% | 96% (active) | 85.9% (active) | 16% | 98% (active) | 86.5% (active)
O=C(O)C(Cc1ccccc1)N=Cc1ccc(O)cc1 (configuration not stated) | 70% (active) | 97% (active) | 11.1% | 58% | 99% (active) | 11.8% | 79% (active) | 98% (active) | 6.8% | 33% | 97% (active) | 43.8% | 43% | 98% (active) | 20.2% | 68% | 98% (active) | -1.05%
Oc1ccccc1N=CC1CCCCC1 | -61% | 40% | 69% | -27% | -24% | 37.1% | -33% | -23% | 28.4% | -53% | -31% | 17% | 9% | 46% | 74% (active) | -32% | 20% | 66.2%
CC(NC(=O)OCc1ccccc1)C(=O)NC(Cc1ccccc1)C(=O)OCc1ccccc1 (configuration not stated) | 1% | 5% | -17.6% | 37% | 2% | -5.05% | -2% | -1% | 22% | 5% | 2% | 36.6% | -3% | -7% | -4.4% | 1% | 7% | 6.45%
CO[C@H]1CC[C@@]2(C)C(=CC[C@H]3[C@@H]4C[C@H](OC(C)=O)C[C@@]4(C)CC[C@@H]32)C1 | 4% | 43% | 26.4% | 2% | 26% | 17.8% | 1% | 24% | 38.3% | 2% | 28% | 86.7% (active) | 1% | 19% | 13.3% | 0% | 23% | 34.9%
Oc1c(Cl)cc(Cl)c(Cc2c(Cl)cc(Cl)c(O)c2Cl)c1Cl | 98% (active) | 97% (active) | 65.8% | 98% (active) | 98% (active) | 3.5% | 98% (active) | 99% (active) | -10.2% | 98% (active) | 97% (active) | 19.5% | 97% (active) | 97% (active) | -3.05% | 99% (active) | 96% (active) | 46.6%
c1ccc(-c2nc3nc4ccccc4nc3nc2-c2ccccn2)nc1 | -8% | 84% (active) | 24.9% | 4% | 92% (active) | 0.9% | 8% | 87% (active) | 20.6% | -5% | 85% (active) | -19.1% | -4% | 98% (active) | 50.6% | 14% | 98% (active) | 22.8%
O=C(/C=C(/c1ccccc1)P(=O)(c1ccccc1)c1ccccc1)c1ccccc1 | -2% | 97% (active) | 97.9% (active) | -15% | 97% (active) | 98.6% (active) | -5% | 97% (active) | 98.8% (active) | -4% | 71% (active) | 97.8% (active) | -5% | 86% (active) | 97.8% (active) | 15% | 99% (active) | 98.6% (active)
O=[N+]([O-])c1c(Cl)cccc1-c1c[nH]cc1Cl | 12% | 99% (active) | 92.8% (active) | 25% | 98% (active) | 93.4% (active) | 19% | 100% (active) | 93.5% (active) | -1% | 99% (active) | 90.9% (active) | 6% | 99% (active) | 92.2% (active) | 44% | 99% (active) | 37.8%
S=C(N/N=C/c1ccccn1)N1CCCCC1 | 99% (active) | 98% (active) | 89.3% (active) | 97% (active) | 99% (active) | 92.4% (active) | 98% (active) | 97% (active) | 91.8% (active) | 96% (active) | 99% (active) | 93% (active) | 98% (active) | 100% (active) | 92% (active) | 98% (active) | 99% (active) | 89.5% (active)
O=C(CC(=O)c1ccccc1)CC(=O)c1ccccc1Cl | -1% | 85% (active) | 88.1% (active) | 8% | 88% (active) | 88% (active) | -2% | 90% (active) | 81.2% (active) | -5% | 81% (active) | 68.2% | -2% | 95% (active) | 78.8% (active) | 0% | 92% (active) | 85.7% (active)
